# Out of some 18,000 compounds screened, fewer than 10 showed an effect of 50% or more. Only a sample is shown.
# Tested on: Pseudomonas aeruginosa
# Test: Antibacterial activity against Pseudomonas aeruginosa PAO397 [PAO1 d(mexAB-oprM) d(mexCD-oprJ) d(mexEF-oprN) d(mexJKL) d(mexXY) d(opmH)] (CO-ADD:GN_211); MIC in CAMBH media using NBS plates, by OD(600)
# Type: functional
# Conditions: Concentration 300 ug.mL-1, ASSAY_TEST Inhibition of Bacterial Growth, detection method Absorption (OD600), MEDIA CAMHB, plate type 384well, CORNING #3640, time 18 hr
row,Structure (SMILES),Inhibition [%]
1,CCc1ccccc1CN,3.32
2,O=C(CN1CCNC(=O)C1)NCCOc1ccccc1,25.17
3,CCC(C(=O)Nc1ccccc1)N1CCS(=O)(=O)CC1 (centres undefined),18.51
4,Cc1sc(S(N)(=O)=O)cc1N,7.68
5,CCCOc1cccc(NCCCS(C)(=O)=O)c1,1.09
6,NCCN1C(=O)COc2ccccc21,-12.94
7,CNC(=O)c1ccc(C)c(NC(=O)c2ccco2)c1,-0.03
8,COc1cc(CCCN)cc(OC)c1O,4.59
9,CN1CCN(C(N)=O)C(c2ccccc2)C1 (centres undefined),4.12
10,c1cn(-c2cc(N3CCSCC3)ncn2)cn1,8.05
11,COCC(=O)Nc1cccc(CN2CCCC2)c1,-2.77
12,COCCNS(=O)(=O)C1CCCCC1,-6.37
13,CC(O)CCS(C)(=O)=O (centres undefined),4.88
14,CC(C)c1nc(CN(CCO)Cc2nccn2C)co1,-7.36
15,CCc1ccc(CN2Cc3cnn(CCO)c3C2)nc1,18.58
16,NS(=O)(=O)CC1CCCN1CCSc1ccccc1 (centres undefined),-5.99
17,NCC(=O)Nc1ccc2c(c1)CCC2,-42.19
18,CNC(=O)c1nc(-c2ccc(C(F)(F)F)cc2)no1,32.14
19,O=C(c1ccc(Br)cn1)N1CCN(CCO)CC1,18.45
20,CN(C)c1ncccc1CNC(=O)COCC1CC1,-2.02
21,O=C(NCc1nnc2n1CCC2)Nc1cn[nH]c1,21.21
22,Cc1cc(C)cc(OCC(=O)N2CCNCC2)c1,-0.07
23,CCc1cccc(S(=O)(=O)N2CC[C@H](N)C2)c1,-15.97

row,Structure (SMILES),Inhibition [%]
1,CN1CC[C@H]2CN(C(=O)CCCc3cn[nH]c3)C[C@H]21,-2.24
2,NC1CC(c2cc(NCC[C@H]3CCCN3)ncn2)C1 (some centres undefined),15.98
3,CC(C)c1ccn(CC(=O)NC2CC2)n1,1.75
4,O=C1CCC(=O)N1CCSc1ccc2ccccc2n1,-6.71
5,CC(C)CC(=O)NCc1ccnc(N2CCCC2)c1,-20.17
6,CCn1cnnc1CNC(=O)c1cccc(N(C)C)c1,-1.56
7,Cc1ncccc1CN1CCCCC1(C)C(N)=O (centres undefined),-20.64
8,CNc1ccc(N2CCOCC2)nc1,-26.42
9,O=C(NC(C1CCNCC1)[C@H]1C[C@H](O)C1)C1(CO)CC1 (some centres undefined),10.73
10,COC(=O)CCCC(=O)N1CCC2(CCCC2)C1,14.7
11,CC(CS(C)(=O)=O)NC(=O)C(C)(C)C (centres undefined),-7.14
12,Cc1cc(=O)n(C)cc1NC(=O)CCc1ccccn1,1.98
13,CN1Cc2cccn2CC1CNC(=O)NC1CCCC1 (centres undefined),-13.25
14,CN(Cc1ccccc1)C(=O)NC1CCCCNC1=O (centres undefined),-2.06
15,Cn1nc(C(F)(F)F)c(Cl)c1C(=O)N[C@@H]1CCNC1,31.11
16,COC(=O)CN1CCCC1=O,5.23
17,NCC1CCN(c2cnn(CC3CCC3)c(=O)c2)CC1,-9.55
18,COCCNC(=O)CN1CCC2(CC1)OCCO2,24.44
19,CC(O)CN(C)c1ncc(Br)cn1 (centres undefined),-40.03
20,CN(c1ccc(O)cc1)S(=O)(=O)c1ccco1,-8.79
21,CN(C)C(CNC1=NCCN1)c1ccsc1 (centres undefined),-1.92
22,CC(C)(C)c1noc(CN2CCSCC2)n1,-15.23
23,CNc1nnc(SCc2csc(NC(C)=O)n2)s1,-5.82

row,Structure (SMILES),Inhibition [%]
1,NC(=O)NC(=O)CCNS(=O)(=O)c1ccccc1Cl,13.15
2,CC(C)(C)SCC(=O)Nc1ccc(CS(N)(=O)=O)cc1,-2.55
3,COc1ccc2c(c1)[C@@H](O)CCC2,-31.22
4,O=C(NCCCN1CCc2ccccc2C1)C1CC1,-1.62
5,CC(C#N)CNC(=O)c1c(O)cc(F)cc1F (centres undefined),13.91
6,Cc1ccc(CC(=O)N2CCC[C@H]2CO)cc1O,9.81
7,CN(c1ccccc1C(N)=O)S(=O)(=O)c1cccs1,-71.82
8,CC(C)n1nccc1NC(=O)CN(C)Cc1ccco1,9.78
9,O=C(Cn1cc(Br)cn1)NC1CCc2nccn2C1 (centres undefined),-4.73
10,Nc1ncccc1CN1CCc2ccccc2CC1,7.61
11,c1ccc(C2=NCCN2)nc1,8.57
12,COCCNCCNC(=O)c1ccc(Cl)c(C)c1,-10.19
13,CCOc1cccc(NC(=O)c2ccc(C)[nH]c2=O)n1,14.98
14,CCNC(=O)CSc1nc(C)c(C)n1CCOC,3.04
15,CN1CCC(CN(C)Cc2cncs2)C1 (centres undefined),2.31
16,COCCn1ccnc1CN1CCN(C)C(CO)C1 (centres undefined),-3.82
17,COc1ccc(C(=O)N2C[C@@H](CO)[C@H](N(C)C)C2)cn1,-8.8
18,CN(C(=O)COCC1CC1)c1nc2ccccc2n1C,4.52
19,Cn1nc(C(=O)Nc2nc(CC(N)=O)cs2)ccc1=O,12.8
20,CC(C)CC(NCCS(C)(=O)=O)c1ccccn1 (centres undefined),6.01
21,CCC(C)NC(=O)N1CCCN(C2CC2)CC1 (centres undefined),16.96
22,CN1CCOC(C(=O)Nc2ncc(Cl)s2)C1 (centres undefined),-8.17
23,Cc1cc(NC(=O)NCC2CCN(CCO)CC2)no1,13.32

# Reference: ChEMBL document CHEMBL4513160, “CO-ADD screening of MMV (CH) - Small Polar Library”
